In PubChem BioAssay (NCATS):
Inconclusive results are not listed. Entries that show only a call come without a potency. A number with no mark means an inactive call. The source made the active and inactive calls. Calls follow the shape of the dose curve; as a rule, active = well fitted curve in the direction sought with a large enough effect; inconclusive = small, poorly fitted or top-dose-only effect, or another doubt; inactive = no such curve, though single readings can be large; an effect the other way counts as inactive or inconclusive.

Assays:
[1] = qHTS of pediatric cancer cell lines to identify multiple opportunities for drug repurposing: Primary screen for NB-EBc1 cells (AID 1347095); also: potency is read from the fitted curve at half-maximal effect
Method in brief: (§1)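 Luminescence from CellTiter-Glo served as readout of metabolically active cells after 48 h compound exposure. Titrations: MIPE 11-point, from 0.78 nM; NPC 8-point, from 0.59 nM (final). Concentration-response curves came straight from the primary screen.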

[2] = qHTS of pediatric cancer cell lines to identify multiple opportunities for drug repurposing: Primary screen for U-2 OS cells (AID 1347096); also: nearly all actives have a fitted effect of over 50% in size; also: potency is read from the fitted curve at half-maximal effect
Method in brief: (§2)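 Cells (500-1,000/well) in growth media were settled 5 h at 37 degrees C, then given compounds for 48 h. Viability was read as CellTiter-Glo luminescence. Primary runs used MIPE at 11 points (0.78 nM-46 µM) and NPC at 8 points (0.59 nM-46 µM); follow-ups used 11 points.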

[3] = qHTS of pediatric cancer cell lines to identify multiple opportunities for drug repurposing: Primary screen for Saos-2 cells (AID 1347097); also: nearly all actives have a fitted effect of over 40% in size; also: potency is read from the fitted curve at half-maximal effect
Method in brief: as §1

[4] = qHTS of pediatric cancer cell lines to identify multiple opportunities for drug repurposing: Primary screen for SK-N-SH cells (AID 1347098); also: nearly all actives have a fitted effect of over 65% in size; also: potency is read from the fitted curve at half-maximal effect
Method in brief: (§3)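 Cells (500-1,000/well) rested 5 h, then received compounds for 48 h; metabolically active cells were measured by CellTiter-Glo luminescence. Final concentrations spanned up to 46 µM (MIPE, 11-point) or 0.59 nM-46 µM (NPC, 8-point) in primary screens, 11-point in follow-ups.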

[5] = qHTS of pediatric cancer cell lines to identify multiple opportunities for drug repurposing: Primary screen for LAN-5 cells (AID 1347100); also: potency is read from the fitted curve at half-maximal effect
Method in brief: as §2

[6] = qHTS of pediatric cancer cell lines to identify multiple opportunities for drug repurposing: Primary screen for BT-12 cells (AID 1347101); also: nearly all actives have a fitted effect of over 25% in size; also: potency is read from the fitted curve at half-maximal effect
Method in brief: as §3

[7] = qHTS of pediatric cancer cell lines to identify multiple opportunities for drug repurposing: Primary screen for Rh18 cells (AID 1347102); also: nearly all actives have a fitted effect of over 65% in size
Method in brief: as §2

[8] = qHTS of pediatric cancer cell lines to identify multiple opportunities for drug repurposing: Primary screen for OHS-50 cells (AID 1347103); also: nearly all actives have a fitted effect of over 40% in size; also: potency is read from the fitted curve at half-maximal effect
Method in brief: as §3

[9] = qHTS of pediatric cancer cell lines to identify multiple opportunities for drug repurposing: Primary screen for RD cells (AID 1347104); also: nearly all actives have a fitted effect of over 55% in size; also: potency is read from the fitted curve at half-maximal effect
Method in brief: as §1

[10] = qHTS of pediatric cancer cell lines to identify multiple opportunities for drug repurposing: Primary screen for MG 63 (6-TG R) cells (AID 1347105); also: nearly all actives have a fitted effect of over 50% in size
Method in brief: as §1

[11] = qHTS of pediatric cancer cell lines to identify multiple opportunities for drug repurposing: Primary screen for control Hh wild type fibroblast cells (AID 1347106);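 also: series mostly up to about 46 µM; a drop in luminescence marks cytotoxicity and a rise apparent proliferation; nearly all actives have a fitted effect of over 55% in size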
Method in brief: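 Viability after 48 h compound treatment at 37C, 500-1,000 cells/well, read as ATP luminescence with CellTiter-Glo. Primary screens used 11-point (MIPE, 0.78 nM-46 µM) or 8-point (NPC, 0.59 nM-46 µM) final concentrations; follow-up screens used 11-point dilutions.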

[12] = qHTS of pediatric cancer cell lines to identify multiple opportunities for drug repurposing: Primary screen for Rh30 cells (AID 1347107); also: series mostly up to about 46 µM; nearly all actives have a fitted effect of over 75% in size
Method in brief: as §2

[13] = qHTS of pediatric cancer cell lines to identify multiple opportunities for drug repurposing: Primary screen for NB1643 cells (AID 1347099); also: nearly all actives have a fitted effect of over 50% in size
Method in brief: as §1

[14] = qHTS of pediatric cancer cell lines to identify multiple opportunities for drug repurposing: Primary screen for Rh41 cells (AID 1347108); also: nearly all actives have a fitted effect of over 70% in size; also: potency is read from the fitted curve at half-maximal effect
Method in brief: as §1

[15] = qHTS of pediatric cancer cell lines to identify multiple opportunities for drug repurposing: Confirmatory screen for NB1643 cells (AID 1347109); also: potency is read from the fitted curve at half-maximal effect; nearly all actives have a fitted effect of over 45% in size
Method in brief: as §2

[16] = qHTS of pediatric cancer cell lines to identify multiple opportunities for drug repurposing: Confirmatory screen for SK-N-MC cells (AID 1347111);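 also: potency is read from the fitted curve at half-maximal effect; cells exposed to compound for 48 h before the readout; nearly all actives have a fitted effect of over 70% in size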
Method in brief: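 Metabolically active cells were quantified by ATP-dependent luminescence (CellTiter-Glo, 15 min at room temperature) following 48 h treatment. Cells had been plated at 500-1,000 per well and settled for 5 h beforehand.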

[17] = qHTS of pediatric cancer cell lines to identify multiple opportunities for drug repurposing: Confirmatory screen for BT-12 cells (AID 1347112); also: potency is read from the fitted curve at half-maximal effect; nearly all actives have a fitted effect of over 55% in size
Method in brief: as §2

[18] = qHTS of pediatric cancer cell lines to identify multiple opportunities for drug repurposing: Confirmatory screen for LAN-5 cells (AID 1347113); also: potency is read from the fitted curve at half-maximal effect; nearly all actives have a fitted effect of over 65% in size
Method in brief: as §2

[19] = qHTS of pediatric cancer cell lines to identify multiple opportunities for drug repurposing: Confirmatory screen for DAOY cells (AID 1347114); also: nearly all actives have a fitted effect of over 65% in size
Method in brief: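 Viability measured as metabolically active cells via CellTiter-Glo luminescence following 48 hours of compound exposure, 11-point dilutions in confirmatory testing. 500-1,000 cells/well plated 5 hours before dosing; controls were DMSO and 2.3 µM bortezomib.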

Row | SMILES | Potency [1] | Potency [2] | Potency [3] | Potency [4] | Potency [5] | Potency [6] | Potency [7] | Potency [8] | Potency [9] | Potency [10] | Potency [11] | Potency [12] | Potency [13] | Potency [14] | Potency [15] | Potency [16] | Potency [17] | Potency [18] | Potency [19]
1 | CSCC[C@H](NC(=O)[C@H](Cc1c[nH]c2ccccc12)NC(=O)CCNC(=O)OC(C)(C)C)C(=O)N[C@@H](CC(=O)O)C(=O)N[C@@H](Cc1ccccc1)C(N)=O | inactive | inactive | inactive | inactive | inactive | inactive | inactive | inactive | inactive | inactive | inactive | inactive |  |  |  |  |  |  | 
2 | O=C(O)C1CCC1 | inactive | inactive | inactive | inactive | inactive | inactive |  | inactive | inactive | inactive | inactive |  | inactive | inactive |  |  |  |  | 
3 | CCOC(=O)NNc1ccc(N(CC)CC(C)O)nn1 (centres undefined) | inactive | inactive | inactive | inactive |  | inactive | inactive | inactive | inactive | inactive | inactive | inactive | inactive | inactive |  |  |  |  | 
4 | Cc1cc(CCCOc2c(C)cc(-c3noc(C(F)(F)F)n3)cc2C)on1 | inactive | inactive | inactive | inactive | inactive |  | inactive | 19.5 µM (active) | inactive | inactive | inactive | inactive | inactive |  |  |  |  |  | 
5 | Nc1c(NC/C=C\COc2cc(CN3CCCCC3)ccn2)c(=O)c1=O | inactive | inactive | inactive | inactive | inactive |  | inactive | inactive | inactive | inactive | inactive | inactive | inactive |  |  |  |  |  | 
6 | Nc1ncnc2c1ncn2Cc1c(F)cccc1Cl | inactive | inactive | inactive | inactive | inactive | inactive | inactive | inactive | inactive | inactive | inactive | inactive |  | inactive |  |  |  |  | 
7 | O=C(O)c1ccccc1Nc1cc(Cl)ccc1C(=O)O | inactive | inactive | 9.2 µM (active) | 11.9 µM (active) | inactive | inactive | inactive | inactive | inactive | inactive | inactive | inactive |  |  |  |  |  |  | 
8 | Oc1ccccc1-c1nnco1 | inactive | inactive | inactive | inactive | inactive | inactive | inactive | inactive | inactive | inactive | inactive | inactive |  | inactive |  |  |  |  | 
9 | CC(C)OP(=O)(CP(=O)(OC(C)C)OC(C)C)OC(C)C | inactive | inactive | inactive | inactive | inactive | inactive |  |  | inactive | inactive | inactive | inactive | inactive |  |  |  |  |  | 
10 | CCCCC(=O)OCC(=O)[C@H]1[C@H](C)C[C@H]2[C@@H]3C[C@H](F)C4=CC(=O)C=C[C@]4(C)[C@@]3(F)[C@@H](O)C[C@@]21C | inactive | inactive | inactive | inactive | inactive | inactive |  |  | inactive | inactive | inactive | inactive | inactive | inactive | 18.5 µM (active) | 10.4 µM (active) | 14.7 µM (active) | 23.3 µM (active) | inactive
11 | O=C1CC2(CCCC2)CC(=O)N1 | inactive | inactive | inactive | inactive |  | inactive | inactive | inactive |  | inactive | inactive | inactive | inactive | inactive |  |  |  |  | 
12 | CCCCCCCCCCCCCCCC[n+]1ccccc1 | 18.8 µM (active) | 21.1 µM (active) | 15 µM (active) | 7.7 µM (active) | 13.3 µM (active) | 6.92 µM (active) |  | 2.46 µM (active) | 13.3 µM (active) |  |  |  | inactive | 11.9 µM (active) |  |  |  |  | 
13 | C[N+]1(C)CCC(OC(=O)C(O)(c2ccccc2)C2CCCC2)C1 (centres undefined) | inactive | inactive | inactive | inactive | inactive | inactive | inactive | inactive | inactive | inactive | inactive |  |  |  |  |  |  |  | 
14 | Nc1ccc(C(=O)N2CC3CC(CN(Cc4ccccc4)C3)C2)cc1 | inactive | inactive | inactive | inactive | inactive | inactive | inactive | inactive | inactive | inactive | inactive | inactive |  | inactive |  |  |  |  | 
15 | COc1c(N2C[C@@H]3CCCN[C@@H]3C2)c(F)cc2c(=O)c(C(=O)O)cn(C3CC3)c12 | inactive | inactive | inactive | inactive | inactive | inactive |  | inactive | inactive | inactive | inactive | inactive | inactive | inactive |  |  |  |  | 
16 | CC(=O)OC[C@H]1O[C@@H](OC(C)=O)[C@H](OC(C)=O)[C@@H]1OC(C)=O | inactive | inactive | inactive | inactive | inactive | inactive | inactive | inactive | inactive | inactive | inactive | inactive |  | inactive |  |  |  |  | 
17 | COc1ccccc1OCC1CNC(=O)O1 (centres undefined) | inactive | inactive | inactive | inactive | inactive | inactive |  | inactive | inactive | inactive | inactive | inactive | inactive | inactive |  |  |  |  | 
18 | Cc1ccc(/C=N/n2c(-c3ccccc3)csc2=S)cc1 | inactive | inactive | inactive | inactive | inactive |  | inactive |  | inactive | inactive | inactive | inactive | inactive | inactive |  |  |  |  | 
